Reference: PubChem BioAssay AID1851 (National Center for Advancing Translational Sciences (NCATS), 2009)
Several values for one entry are separate records, joined by “and”; a condition that tells them apart may be missing. Equal values may be shown once. The campaign covered roughly 16,000 compounds. About 5,800 (36%) were called active. Another 23% or so got no clear call; they are omitted. Calls come from the whole dose curve; as a rule, active = well fitted curve in the direction sought with a large enough effect; inconclusive = small, poorly fitted or top-dose-only effect, or effect the other way; inactive = no such curve, though single readings can be large or run the other way. The list shows a part of the results. Some structures have more than one record in an assay (separate samples or runs), and their calls can disagree.

Target: Cytochrome P450 2C19 (Homo sapiens) (UniProt P33261)
Experiment: Cytochrome panel assay with activity outcomes
Conditions: recombinant CYP, pro-luciferin dealkylation, luminescence, p450-cyp2c19; series mostly up to 57.1 µM
% is set by controls: 0 for no effect and ±100 for the full control effect.

Cytochrome P450 2C19 (Homo sapiens), sequence (P33261 whole entry, looked up): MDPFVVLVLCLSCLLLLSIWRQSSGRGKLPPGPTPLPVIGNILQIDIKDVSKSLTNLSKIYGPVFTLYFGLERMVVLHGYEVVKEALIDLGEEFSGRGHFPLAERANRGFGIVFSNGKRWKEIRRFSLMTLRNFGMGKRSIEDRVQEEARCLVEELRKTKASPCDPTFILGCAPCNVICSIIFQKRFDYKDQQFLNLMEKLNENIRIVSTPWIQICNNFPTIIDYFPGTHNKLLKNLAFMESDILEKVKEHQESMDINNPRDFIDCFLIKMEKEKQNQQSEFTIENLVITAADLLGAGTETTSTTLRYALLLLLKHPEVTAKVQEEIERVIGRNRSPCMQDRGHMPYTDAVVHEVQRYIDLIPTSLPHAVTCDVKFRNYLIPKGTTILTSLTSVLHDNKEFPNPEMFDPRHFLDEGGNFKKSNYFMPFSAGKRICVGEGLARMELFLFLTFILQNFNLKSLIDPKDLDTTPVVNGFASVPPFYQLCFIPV

Compound | activity, negative = inhibition | AC50
COc1ccc(CNc2ncncc2-c2cccc(C#N)c2)c(OC)c1 | – | 5.01 µM (active)
NCCOB(c1ccccc1)c1ccccc1 | – | inactive
CN(C)C(=O)c1ccc(-c2cncnc2N2CCNCC2)cc1 | – | inactive
C[C@]1(c2ccccc2)O[C@@H]2C[C@@H]3[C@@H]4CCC5=CC(=O)C=C[C@@]5(C)[C@]4(F)[C@H](O)C[C@]3(C)[C@@]2(C(=O)CO)O1 | -7.02% [at 11.4 µM] (inactive) | –
CCOC(=O)NCN1C(=O)C2C3C=CC(C3)C2C1=O (stereo not drawn) | – | 28.2 µM (active)
CCOC(=O)c1c(NC(=O)c2ccc(N3CCOCC3)c([N+](=O)[O-])c2)sc(C)c1C | – | inactive
O=C(NCC(c1cccs1)N1CCOCC1)c1ccco1 (stereo not drawn) | – | 8.91 µM (active)
Clc1ccccc1-c1cncnc1NCc1cccs1 | – | 1.58 µM (active)
O=C(NNC(=O)C1CC(c2cccnc2)=NO1)Nc1cccc(F)c1 (stereo not drawn) | – | inactive
CCN1C(=O)[C@H]2[C@H]3[C@H](O)[C@H](O)C/C(=N/NC(=O)OCc4ccccc4)[C@H]3CC[C@@H]2C1=O | -7.17% [at 11.4 µM] (inactive) | –
CCC(C)NC(=O)CCS(=O)(=O)c1ccc(Br)s1 (stereo not drawn) | – | 5.01 µM (active)
O=C(Nc1ccccc1C(=O)NCC1CCCO1)c1ccc(Cl)cc1Cl (stereo not drawn) | – | 14.1 µM (active)
CN1C(C(=O)Nc2ccccn2)=C(O)c2ccccc2S1(=O)=O | – | inactive and 6.31 µM (active)
O=C(c1cc(C(F)(F)F)cc(C(F)(F)F)c1)N1CCC2(CC1)CN(c1ccccn1)C2 | – | inactive
COc1ccc(-c2nc3cnc(N4CCOCC4)nc3n(CCc3ccccc3)c2=O)cc1 | – | inactive
C[C@@H](C(=O)NCCc1c[nH]c2ccccc12)[C@@H]1C[C@@]1(C)[C@@H](NC(=O)OCc1ccccc1)c1ccccc1 | – | 0.794 µM (active)
O=C(c1csnn1)N1CCC2(CCCN(c3ccc(-c4ccccc4)cc3)C2)CC1 | – | inactive
COCCn1c(=O)c(-c2ccc(OC)cc2)nc2cnc(Nc3cccc(OC)c3)nc21 | – | inactive
CCOC(=O)N/N=C1/C[C@@H](O)[C@@H](O)[C@@H]2[C@@H]3C(=O)N(Cc4ccc5c(c4)OCO5)C(=O)[C@H]3CC[C@H]12 | -2.19% [at 11.4 µM] (inactive) | –
CCC(=O)N(Cc1ccco1)c1nc(-c2ccccc2)cs1 | – | 5.62 µM (active)
OCCCNc1ncnc2[nH]ncc12 | 36.5% [at 11.4 µM] (inactive) | –
O=C(NCC1CCC(C(=O)O)CC1)OCc1ccccc1 (stereo not drawn) | – | inactive
CCCCCC(=O)Nc1cc2[nH]c(=O)cc(COC)c2cc1C | – | inactive
CN1C(C(=O)Nc2ccccn2)=C(O)c2sccc2S1(=O)=O | – | inactive
Cc1cc(C)n(-c2nc(NCC(C)O)c3c4c(sc3n2)COC(C)(C)C4)n1 (stereo not drawn) | – | inactive

Compound | activity, negative = inhibition | AC50
O=C(O)[C@@H](Cc1c[nH]c2ccccc12)C(=O)NO | 84.7% [at 11.4 µM] (inactive) | –
CNC(=O)/C(C#N)=c1\s/c(=C/C(=O)OC)c(=O)n1-c1ccccc1 | – | 5.01 µM (active)
Cc1cc(Cc2cc(C)cc(C(C)(C)C)c2O)c(O)c(Cc2cc(C)cc(C(C)(C)C)c2O)c1 | – | 3.16 µM (active)
O=c1nc2ccccc2c2n1C[C@H](CN1CCN(c3ccccc3)CC1)N2 | – | inactive
COc1ccccc1-c1ccc2ncnc(N3CCOCC3)c2c1 | – | 1.26 µM (active)
CCc1ccc(CSc2nccn2-c2ccccc2)cc1 | – | 1.58 µM (active)
NCCCC(=O)O | – | inactive
COc1cc(CNn2nnnc2N)ccc1OCc1c(Cl)cccc1Cl | – | 2.51 µM (active)
COc1ccc(OCCNS(=O)(=O)c2ccc3oc4ccccc4c3c2)cc1 | – | 2.24 µM (active)
CO[C@H]1COC(=O)C/C=C\[C@H](C)[C@@H](OC)COC(=O)[C@H](Cc2ccccc2)NC(=O)C/C=C\[C@@H]1C | -37.5% [at 11.4 µM] (inactive) | –
N[C@@H](CO)C(=O)NNCc1ccc(O)c(O)c1O | – | inactive
O=C(O)[C@@H]1[C@H](C(=O)O)[C@H]2C(=O)C=C[C@H]1N2Cc1ccccc1 | 2.25% [at 11.4 µM] (inactive) | –
Cc1ccc(-c2nn(-c3ccccc3)cc2CSC(=N)N)cc1 | – | 8.91 µM (active)
NC(=O)c1cc[n+](CC2=C(C(=O)[O-])N3C(=O)[C@@H](NC(=O)Cc4cccs4)[C@@H]3SC2)cc1 | – | inactive
COc1ccccc1N1CCN(C[C@@H](C(=O)NC(C)(C)C)c2ccccc2)CC1 | – | inactive
CC(=O)NCCc1ccc(O)c(O)c1 | – | inactive
CC(C)CN1CC2(CCN(C(=O)c3cccc(F)c3)CC2)C1 | – | inactive
O=C(CSc1ccccn1)Nc1nc2ccc(Br)cc2s1 | – | 2 µM (active)
Cc1ccccc1-c1ccc2ncnc(N3CCN(C)CC3)c2c1 | – | inactive
O=C(O)c1ccc(Nc2ccnc3cc(Cl)ccc23)cc1O | -17.2% [at 11.4 µM] (inactive) | –
O=C(c1ccc(Br)cc1)c1cc([N+](=O)[O-])ccc1N1CCCCC1 | – | 1.26 µM (active)
COC(=O)C[C@@H]1O[C@H]1[C@H](C)[C@@H](OC)C(C)C | – | 3.98 µM (active)
Cc1ccc(NC2=NC(c3ccccc3)n3c(nc(C)cc3=O)N2)c(C)c1 (stereo not drawn) | – | 14.1 µM (active)
Cc1ccc(C2(C)NC(=O)N(CC(=O)Nc3cc(C)on3)C2=O)cc1 (stereo not drawn) | – | inactive
O=C(CNC(=O)c1cccs1)NCC(=O)OCc1ccc(Cl)cc1Cl | – | 5.01 µM (active)

Compound | activity, negative = inhibition | AC50
CO[C@H]1COC(=O)[C@@H](Cc2ccccc2)NC(=O)[C@@H](C)COC(=O)C/C=C\[C@@H]1C | -5.86% [at 11.4 µM] (inactive) | –
CN(C)c1ncc2nc(CCc3ccccc3)c(=O)n(Cc3ccc(F)cc3)c2n1 | – | 0.794 µM (active)
COc1cccc(NC(=S)NNC(=O)C(C)n2nc(C)c([N+](=O)[O-])c2C)c1 (stereo not drawn) | – | 7.94 µM (active)
COc1cccc(-c2ccc3ncnc(NCc4cccs4)c3c2)c1 | – | 10 µM (active)
COc1ccc(C(C(=O)NC2CCCC2)N(C(=O)c2snc(-c3ccc(F)cc3)c2N)c2ccc(F)cc2)cc1 (stereo not drawn) | – | inactive
Cc1ccccc1-n1nc2c(c1NC(=O)c1ccc(S(=O)(=O)N(C)C)cc1)CSC2 | – | inactive
CC(C)c1ccc(CNc2cc(N3CCCC3)ccc2[N+](=O)[O-])cc1 | – | 1.78 µM (active)
COc1ccc(-c2nc3cnc(Oc4cccc(Cl)c4)nc3n(C[C@H]3CCCO3)c2=O)cc1 | – | inactive
CC1=C(C(=O)OCc2ccccc2)C(c2cccnc2)c2c(n(C)c(=O)n(C)c2=O)N1 (stereo not drawn) | – | 1 µM (active)
O=C(COc1ccc2ccccc2c1)Nc1ccc(Cc2ccncc2)cc1 | – | 0.178 µM (active)
CN1CCN(c2ncncc2-c2ccc(C(=O)N(C)C)cc2)CC1 | – | inactive
Cc1nc2ncnn2c(C)c1CCC(=O)N1CCN(C(=O)c2ccco2)CC1 | – | inactive
c1ccc2sc(NC3=NCN(C4CCCCCC4)CN3)nc2c1 | – | 1.12 µM (active)
CC(C)(C)C1CCC(OCC(O)CN2CCN(c3ccccc3)CC2)CC1 (stereo not drawn) | – | inactive
Cc1ccccc1CSc1nsc(N)n1 | – | 11.2 µM (active)
COc1ccc(-n2c(=O)c(-c3cn(C)c4ccccc34)nc3cnc(OC)nc32)cc1 | – | inactive
COc1ccc(-c2nc3cnc(N4CCN(C)CC4)nc3n(C3CC3)c2=O)cc1 | – | inactive
O=C(CN1CCN(c2ccc(Cl)cc2)CC1)Nc1cccc(F)c1 | – | 5.01 µM (active)
Cc1cccc(Oc2ncc(-c3ccc(Cl)cc3)cn2)c1C | – | 14.1 µM (active)
CCCn1nc2cc(C(=O)NCCc3ccc(C)cc3)ccc2c1OCC | – | 25.1 µM (active)
NC(N)=N/N=C\c1ccc(O)c(C(=O)O)c1 | 16.2% [at 11.4 µM] (inactive) | –
O=C(CSc1nnc(-c2ccco2)n1-c1ccccc1)NCc1ccco1 | – | 8.91 µM (active)
COc1ccc(C2(CNC(=O)/C=C/c3ccco3)CCCC2)cc1OC | – | 7.94 µM (active)
COc1ccc([C@@H]2Sc3ccccc3N(CCN(C)C)C(=O)[C@@H]2OC(C)=O)cc1 | – | inactive
CC12CS(=O)(=O)CC1SC(=S)N2c1ccccn1 (stereo not drawn) | – | inactive

Compound | activity, negative = inhibition | AC50
COC(=O)C1=C(C)N=C2SC(C)C(=O)N2C1/C=C/c1ccccc1 (stereo not drawn) | – | 5.01 µM (active)
C/C(=N/S(=O)(=O)c1ccc(Cl)c(Cl)c1)OCC(C)(C)C | 58.8% [at 11.4 µM] (inactive) | –
CCN1C/C(=C\c2cccc(C)c2)c2nc3ccccc3c(C(=O)O)c2C1 | – | inactive
CC(=O)C[C@H](O)[C@@H](NC(=O)OC(C)(C)C)C(C)C | -9.61% [at 11.4 µM] (inactive) | –
CC(=O)OCC(=O)[C@@]1(O)CC[C@@H]2[C@H]3CCC4=CC(=O)CC[C@]4(C)[C@]3(F)[C@@H](O)C[C@@]21C | – | inactive
COC(=O)c1ccc(NC(=S)N2CCN(Cc3cccc(C)c3)CC2)cc1 | – | 4.47 µM (active)
COc1ccc(C2=CSC(/N=C/c3ccc(F)cc3)=NN2)cc1 | – | 17.8 µM (active)
CC(/C=N/NC(=O)c1cccc([N+](=O)[O-])c1)=C\c1ccccc1 | – | inactive
CCc1c(C(=O)NCc2ccc3c(c2)OCO3)[nH]c(C)c1C(C)=O | – | 7.08 µM (active)
CCS(=O)(=O)N(C)[C@@H]1c2cc(C#N)ccc2OC(C)(C)[C@H]1O | – | inactive
C(=C1/CCCC2=C1Nc1ncnn1C2c1ccccc1)/c1ccccc1 (stereo not drawn) | – | inactive
c1ccc(-c2ccc(C3=Nn4c(Cn5nnc6ccccc65)nnc4SC3)cc2)cc1 | – | 14.1 µM (active)
Cc1ccc2c(c1)nnn2C1CCN(CC(=O)N2c3ccccc3CC2C)CC1 (stereo not drawn) | – | 10 µM (active)
COc1ccccc1-c1cc(Nc2ccc(F)cc2)ncn1 | – | 7.94 µM (active)
CCc1ccccc1NC(=S)NCc1ccc2c(c1)OCO2 | – | 1.26 µM (active)
COc1cccc(C2C3(C#N)C(N)=NC(OC)(OC)C23C#N)c1 (stereo not drawn) | – | 4.47 µM (active)
CN(C)c1nc(N)c(C(=O)N=C(N)N)nc1Cl | – | inactive
Cc1cccc(CNc2ncnc3ccc(-c4cccc(C#N)c4)cc23)c1 | – | inactive
Cc1cnc(C(=O)OCC(=O)NC(C)C)cn1 | – | inactive
C/C(CCN1CCCCc2nc(C)c(C)cc21)=N\O[C@@H](C)CN1CCCc2nc(C)c(C)cc21 | 25.7% [at 11.4 µM] (inactive) | –
CC(C)(C)n1ncc2c(=O)n(CC(=O)NCc3ccccc3Cl)cnc21 | – | 14.1 µM (active)
CN(C)c1ncc2nc(-c3cc(F)cc(F)c3)c(=O)n(CCC#N)c2n1 | – | inactive
C=C[C@H](N)CCC(=O)O | – | inactive
